# PubChem BioAssay AID1508600 (Functional Genomics Laboratory (NCATS/FGL), 2020)
# Screen size: about 53,000 sequences; about 3,700 (7%) were called active. Only a selection was taken, and actives are over-represented in it overall. Values without a mark were called inactive.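 The calls were made as follows: active = gene knockdowns whose robust z-score for IL-1 alpha signal is at least 2 or at most -2, so actives lie on both sides; inactive = the rest.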
# Assay: Components of the Cytosolic LPS Sensing Pathway: Gene Identification via Genome-wide siRNA Screen;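 also: robust z of the log signal after scaling to non-targeting control siRNA wells of the plate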
# Conditions: RAW264.7 macrophages, IL-1a HTRF, actives lie on both sides, screened at 100 nM (by protocol), cells primed 5 h with Pam3CSK4 first
# In short: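 RAW264.7 mouse macrophages reverse-transfected with single siRNAs (100 nM final) for 48h, primed with Pam3CSK4 for 5 hours, then transfected with LipidA for 24 hour. Supernatant IL-1a read by HTRF; values normalized to negative-control median, log-transformed robust z-scores.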
row,Sequence,z-score
1,GCCAGGAAUCACAAGAGCUTT against Mtg1,0.571
2,GCCUGGAUACAAUUACCCUTT against Tc2n,-0.893
3,GGCAACUUAAGUUUUACAGTT against Tmem170,-0.898
4,CCAACCUCCCAUUCUGAAUTT against Ttc22,1.71
5,GCAUCAAUUCCCAAACCUUTT against Selenov,-0.0263
6,GGCUACCGAGACAAUGCUUTT against Pcmtd1,0.232
7,GGGACUCAGUGUUUAUUGATT against Thsd4,0.216
8,GGCUCAAAGAAUAUGCCAATT against Rad54b,0.99
9,GCCAGUGUCCCUAAUAAGGTT against Ager,0.2
10,GGAAACCCAAUAUCAAACUTT against Rnf138,0.252
11,GGGAGAUGAGUUUUCUGAUTT against Cyp2c70,1.15
12,CCAAGUUGGCAUACUAUUCTT against Pank4,-0.126
13,GCGACAAUAUGAGUCACCUTT against Fsd1,-2.07 (active)
14,GCUAACUUACCCAAAGAAATT against Tnfaip3,1.41
15,CCAGCGAUCUUCCCAUUCUTT against Ccr8,-0.844
16,GGUUUGAAUUCAAGUUCAUTT against Klhl5,0.616
17,GCCAAUGAAAACCUUUUGCTT against Parp9,-0.736
18,CGUCGUGGUUGGUAUGUAATT against Sacs,-1.18
19,CCGUAUAAACAUUUAUGAGTT against Bmp4,-0.295
20,GGAAUUUUCUCAUGAUCUUTT against Krtap3-3,0.813
21,CCUAAUGGAAGGGAAGCCATT against Cox19,-2.06 (active)
22,CCUGUUGUAUUGUUUAGCGTT against Ago2,-0.402
23,GGUUGCACUUUUUCAUAGUTT against Bcl2l2,0.97
24,GCUUCGACACUUUAUUUCUTT against Cnp,0.26
25,GGUGGCUGAAGAUGUGACUTT against Ttyh1,-3.46 (active)
26,GGACAAGAAAAAGGAUUAGTT against Clptm1,-0.414
27,GCACUUUCAUGGAUAUAAGTT against Rab22a,-0.366
28,GCACUGGACUUAGGAUGGUTT against Ankrd22,2.2 (active)
29,GUUCAUGUCUAUCCUGUCUTT against Hba-x,-2.45 (active)
30,GCCACAUCAGAUGAAGUCCTT against Ppm1e,-2.26 (active)
